# Beta cell apopt: inhibitors of cytokine-induced beta cell apoptosis, primary screen, luminescence | INS-1E cytokine-induced death, ATP luminescence, 48 h; percent of positive-control rescue, neutral wells zero | protection from apoptosis, % (concentration not given with the values) | 0.8% of 300,000 active | AID 435005, 2010;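 active means Every replicate reaches about 75%, or at least half do and their mean reaches it too, limit read from the data; inconclusive means At least half of replicates reach the limit but their mean does not; inactive means Under half of replicates reach the limit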;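 further: 0% = cytokine-treated negative control wells and 100% = positive control rescue; higher means more ATP so stronger rescue from cytokine killing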
# CSC inhib: cancer stem cell viability inhibitors, primary screen, luminescence | inhibition, % at 7.5 µM | cancer stem cell-like cells viability | 1.1% of 300,000 active; in the data active means inhibition above about 75%; inconclusive means no clear call, values can overlap the other calls; tested in HMLE shEcad cells
# Gli-Sufu block: Gli-Sufu pathway antagonists, primary screen, luciferase luminescence, Sufu-KO-LIGHT cells, uHTS | AID 588413, 2011 | Sufu-KO-LIGHT fibroblasts, Gli luciferase reporter luminescence | inhibition, % at 5 µM | 0.74% of 340,000 active;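 active means inhibition above about 55%, limit read from the data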;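 further: 0% = DMSO-treated cells and 100% = wells with medium but no cells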
# NR3A LBD binder: binders of NR3A ligand-binding domain, primary screen, biophysical, differential scanning fluorimetry, uHTS | Glutamate receptor ionotropic, NMDA 3A (GRIN3A) ligand-binding domain | NR3A LBD differential scanning fluorimetry, Tm shift; 0% = protein alone, 100% = glycine-bound protein | Tm shift relative to glycine control, % at 25 µM | 2.5% of 340,000 active | AID 1259313, 2017;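 active means melting temperature shift of at least 10% of the positive control shift, at one fixed dose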
# MPTP inh: mitochondrial permeability transition pore inhibitors, primary screen, biochemical, isolated mouse mitochondria, absorbance; Ca2+ swelling absorbance, 30 min; inhibition, % at 10 µM; 1.4% of 360,000 active; AID 602449, 2012;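 active means inhibition of 50% or more, scaled per plate between neutral and stimulator controls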;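 further: 0% = DMSO wells given calcium and 100% = 1 mM EGTA wells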
# Mdm2 MdmX PPI: inhibitors of human Mdm2-MdmX association, primary screen, cell-based, luminescence, split luciferase, SaOS-2, uHTS; 3% of 330,000 active; inhibition, % at 8 µM; Protein Mdm4 (Homo sapiens) + E3 ubiquitin-protein ligase Mdm2 (Homo sapiens), …; AID 485346, 2010; SaOS-2 split-luciferase Mdm2/MdmX complementation;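 active means inhibition of at least 50% at 8 µM in the primary screen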
# Target sequence (O15151 whole entry, looked up): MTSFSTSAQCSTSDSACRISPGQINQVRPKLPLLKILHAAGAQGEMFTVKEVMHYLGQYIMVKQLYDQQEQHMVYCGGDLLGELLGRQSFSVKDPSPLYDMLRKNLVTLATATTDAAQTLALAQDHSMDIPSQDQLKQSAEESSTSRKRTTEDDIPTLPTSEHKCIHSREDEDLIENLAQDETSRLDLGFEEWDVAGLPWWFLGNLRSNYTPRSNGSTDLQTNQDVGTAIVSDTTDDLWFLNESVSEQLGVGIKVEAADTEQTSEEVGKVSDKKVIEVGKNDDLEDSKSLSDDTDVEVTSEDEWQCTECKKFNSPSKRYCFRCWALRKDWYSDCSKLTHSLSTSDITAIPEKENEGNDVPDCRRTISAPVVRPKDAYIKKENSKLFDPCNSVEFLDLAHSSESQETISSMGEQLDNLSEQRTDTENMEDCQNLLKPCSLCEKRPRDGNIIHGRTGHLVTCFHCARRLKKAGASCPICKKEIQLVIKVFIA
# Target sequence (Q00987 whole entry, looked up): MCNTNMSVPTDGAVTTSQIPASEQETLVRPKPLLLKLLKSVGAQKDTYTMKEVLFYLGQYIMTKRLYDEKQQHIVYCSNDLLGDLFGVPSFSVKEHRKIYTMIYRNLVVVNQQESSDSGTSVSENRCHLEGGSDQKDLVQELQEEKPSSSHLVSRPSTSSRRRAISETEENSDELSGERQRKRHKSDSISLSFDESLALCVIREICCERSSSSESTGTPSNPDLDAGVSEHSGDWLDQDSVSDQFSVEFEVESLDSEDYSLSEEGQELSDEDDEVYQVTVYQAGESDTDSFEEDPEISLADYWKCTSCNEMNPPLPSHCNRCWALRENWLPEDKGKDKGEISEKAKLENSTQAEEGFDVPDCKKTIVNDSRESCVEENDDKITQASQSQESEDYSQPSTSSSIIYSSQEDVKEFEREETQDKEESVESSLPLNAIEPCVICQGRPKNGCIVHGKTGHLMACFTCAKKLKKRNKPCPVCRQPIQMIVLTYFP
# Mdm2 MdmX conf: Mdm2-MdmX complex disruptors, retested hits, confirmation, luminescence, single concentration | 55% of 10,000 active | inhibition, % at 8 µM | AID 489028, 2010 | Mdm2-MdmX binding, luminescent assay | shares compounds with Mdm2 MdmX PPI; in the data active means inhibition above about 40%
# Full FLuc ctr: full-length luciferase signal inhibition, confirmation, counter-screen for Mdm2/MdmX interaction inhibitor project, cell-based, single concentration, SaOS-2; SaOS-2 full-length luciferase counterscreen, luminescence; inhibition, % at 8 µM; 77% of 6,200 active; shares compounds with Mdm2 MdmX PPI; AID 504607, 2011;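 active means mean inhibition at 8 µM reaching about 37%, which flags the compound as non-specific, limit read from the data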;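 further: p53-null SaOS-2 cells with luciferase driven by a doxycycline-inducible promoter; compound on cells about two nights before reading with doxycycline added after day one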
# An asterisk follows results filed as active; ? = inconclusive; / = no result shown. This is a sample that favours compounds with a hit; in the whole collection about 6.6% have one here.
SMILES,Beta cell apopt,CSC inhib,Gli-Sufu block,NR3A LBD binder,MPTP inh,Mdm2 MdmX PPI,Mdm2 MdmX conf,Full FLuc ctr
COc1ncnc(-c2ccccc2)c1-c1ccccc1,-7,0,-5,-1,5,-5,/,/
O=C1c2ccc3c4c(ccc(c24)C(=O)N1c1cccc(O)c1)C(=O)N(c1cccc(O)c1)C3=O,118*,12,22,-1,6,65*,47*,1
CSc1nc2ccccc2cc1/C=C(\C#N)c1cccc(Cl)c1,20,?,7,3,3,57*,56*,58*
Cc1oc2c(c1C(=O)O)C(=O)c1ccccc1C2=O,-12,2,-3,1,0,24,/,/
COC(=O)c1sc2nc(C)nc(SCC(=O)Nc3sccc3C(N)=O)c2c1C,-7,/,-11,7,3,36,/,/
CCOc1ccc(N/N=C(/C#N)C(N)=O)cc1,-2,-1,-9,-5,1,-3,/,/
CCC(=O)Nc1nc2ccc([N+](=O)[O-])cc2s1,6,/,-23,0,3,27,/,/
COc1ccc(N(C)S(=O)(=O)c2ccc3c(c2)CCN3C(=O)C2CC2)c(OC)c1,1,12,15,1,2,22,/,/
Cc1ccc(C(=O)c2cc([N+](=O)[O-])ccc2N2CCCCC2)cc1C,/,-19,43,-5,2,64*,58*,60*
O=C(NCc1cc(C(F)(F)F)ccc1Cl)c1cccc2c1C(=O)c1ccc(Cl)cc1S2(=O)=O,9,/,/,/,/,54*,1,/
COC(=O)CC1(C(=O)OC)Nc2cc(Cl)c(Cl)cc2S(=O)(=O)N1O (centres undefined),/,/,/,/,0,/,/,/
Cc1cnc(NC(=O)C2CC(=O)N(c3cccc(Cl)c3)C2)s1 (centres undefined),13,45,-199,1,1,93*,89*,82*
O=C(CNC(=O)c1cccc(S(=O)(=O)N2CCc3ccccc32)c1)Nc1ccccc1Br,/,/,4,2,0,/,/,/
CC(C)OC(=O)c1cc2c(ccn2C)n1CC(=O)N(Cc1ccccc1)c1ccccc1,8,24,6,-3,-3,86*,54*,65*
Cc1cc(C(F)(F)F)n(-c2nc(C(=O)NN)cs2)n1,1,-2,14,0,1,10,/,/
O=C1CC(c2ccccc2)Sc2ccccc2N1 (centres undefined),3,-11,1,4,1,-2,/,/
COc1cc(/C=C2\CC(C(C)(C)C)C/C(=C\c3cc(OC)c(OC)c(OC)c3)C2=O)cc(OC)c1OC (centres undefined),98*,107*,16,0,0,97*,99*,55*
Cc1cc(NC(c2ccc(Cl)cc2)c2ccc3cccnc3c2O)no1 (centres undefined),/,101*,67*,-3,-2,63*,82*,27
Cc1ccc2nc(NC(=O)c3ccc(-c4nc5ccccc5s4)s3)sc2c1,15,14,8,-1,0,98*,46*,84*
CCOc1ccc(-n2c(=O)c3c4c(sc3n(CC(=O)NCc3ccco3)c2=O)CCC4)cc1,-2,2,4,3,-6,73*,0,/
CN(C)CC(CCC(CN(C)C)C(O)(c1ccccc1)c1ccccc1)C(O)(c1ccccc1)c1ccccc1 (centres undefined),/,/,26,-2,/,100*,99*,52*
Cc1cc(C)cc(C(=O)Nc2ccc(NC(=O)Cc3ccccc3)cc2)c1,26,9,10,-5,1,52*,10,/
Oc1cccc(NC(=S)N=Nc2c(O)[nH]c3ccc(Br)cc23)c1,7,30,-1,8,35,56*,46*,57*
CCNc1nc(NCc2ccccc2)nc(SCC(=O)Nc2ccccc2)n1,8,-3,4,-17,1,40,/,/
CCOc1cccc2sc(N(CCCN(C)C)C(=O)c3ccc(S(=O)(=O)N(C)Cc4ccccc4)cc3)nc12,-1,12,26,-5,5,74*,38,60*
SMILES,Beta cell apopt,CSC inhib,Gli-Sufu block,NR3A LBD binder,MPTP inh,Mdm2 MdmX PPI,Mdm2 MdmX conf,Full FLuc ctr
COc1cc(CNCCN2CCOCC2)ccc1OCc1cccc(Cl)c1,-2,-7,-19,1,5,3,/,/
CCOc1ccc(NC(=O)c2ccccc2OCC(=O)c2ccccc2)cc1,/,12,-6,5,8,16,/,/
Oc1ccc(C=NCCc2ccccc2)cc1,-2,-6,4,3,2,-13,/,/
Oc1[nH]c2ccc(Br)cc2c1N=NC(=S)Nc1ccc(F)cc1,29,82*,-14,18*,7,71*,70*,43*
CCN(CC)c1ccc2cc(/C(N)=N/NC(=O)c3cccs3)c(=O)oc2c1,5,6,/,/,/,85*,71*,84*
Cn1nnnc1SCC(=O)N1CCN(S(=O)(=O)c2ccc(Cl)cc2)CC1,/,-6,-2,1,-2,70*,-8,/
Cc1ccc(C(=O)Nc2cnc3ccccc3c2)cc1,3,20,-110,-16,-2,82*,-2,/
COc1ccc(OC)c2sc(N(CCCN(C)C)C(=O)c3ccc(S(=O)(=O)N4CCc5ccccc5C4)cc3)nc12,100*,101*,/,/,/,99*,100*,1
C[C@H](NC(=O)c1[nH]cnc1C(=O)Nc1ccc(CNC(=O)OC(C)(C)C)cc1)C(=O)OCc1ccccc1,-5,-13,-12,-6,0,80*,14,/
COc1ccc(Nc2nc(NCC3CCCO3)c3ccccc3n2)c(OC)c1 (centres undefined),19,-14,41,-4,2,30,/,/
CCc1nc2ccc(C(=O)NCCCN3CCCC3=O)cn2c1N(C)C(=O)Nc1ccccc1OC,/,/,/,/,-2,/,/,/
CCN1C(=O)C(CC(=O)Nc2ccc(OC)cc2)N(CCCN2CCN(c3ccc(OC)cc3)CC2)C1=S (centres undefined),4,19,-3,-2,0,-19,/,/
Cc1cccc(C)c1OCC(O)CNC(C)c1ccccc1 (centres undefined),5,16,23,0,1,-17,/,/
